Results from PubChem BioAssay (NCI).
The panel holds about 83,000 compounds, 20% with a hit somewhere; the sample as a whole holds those more often.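 Step 1: grow cells in 96-well plates. Step 2: add test compound at a single concentration. Step 3: incubate 48 h. Step 4: record percent growth.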 Activity calls are given as the source filed them. How the source made its calls: active means growth percent below 10; inactive means the rest.

Assays:
Experiment in all cases: NCI-60 one-dose screen, 48 h (100 = growth as untreated, 0 = no growth, -100 = all killed)
Conditions in all cases: 10 µM unless noted
HCT-15 colon = system: HCT-15 colon
HT29 colon = system: HT29 colon
SNB-75 CNS = system: SNB-75 CNS
SNB-19 CNS = system: SNB-19 CNS
U251 CNS = system: U251 CNS
PC-3 prostate = system: PC-3 prostate
SK-MEL-5 melanoma = system: SK-MEL-5 melanoma
UACC-62 melanoma = system: UACC-62 melanoma
SK-MEL-28 melanoma = system: SK-MEL-28 melanoma
SK-MEL-2 melanoma = system: SK-MEL-2 melanoma
EKVX NSCLC = system: EKVX NSCLC
SN12C renal = system: SN12C renal
UO-31 renal = system: UO-31 renal
TK-10 renal = system: TK-10 renal
ACHN renal = system: ACHN renal
CAKI-1 renal = system: CAKI-1 renal
A498 renal = system: A498 renal
CCRF-CEM leukemia = system: CCRF-CEM leukemia
MOLT-4 leukemia = system: MOLT-4 leukemia

Measured: growth

CC(c1ccccc1)N1C(=O)C(C2SC(=S)N(C(C)c3ccccc3)C2=O)SC1=S (configuration not stated)
inactive: HCT-15 colon 54.9% | HT29 colon 72.5% | SNB-75 CNS 89% | SNB-19 CNS 78.6% | U251 CNS 85% | PC-3 prostate 84.7% | SK-MEL-5 melanoma 99.3% | UACC-62 melanoma 77.7% | SK-MEL-28 melanoma 86.6% | SK-MEL-2 melanoma 101% | EKVX NSCLC 94.4% | SN12C renal 85.5% | UO-31 renal 66.5% | TK-10 renal 106% | ACHN renal 74.4% | CAKI-1 renal 66.6% | A498 renal 106% | CCRF-CEM leukemia 54.1% | MOLT-4 leukemia 78.8%

COc1ccc(NC(=O)c2ccoc2COc2ccccc2)cc1
inactive: HCT-15 colon 89% | HT29 colon 107% | SNB-75 CNS 87.2% | SNB-19 CNS 89.6% | U251 CNS 96.1% | PC-3 prostate 91.3% | SK-MEL-5 melanoma 100% | UACC-62 melanoma 82.7% | SK-MEL-28 melanoma 94.6% | SK-MEL-2 melanoma 97.9% | EKVX NSCLC 94.7% | SN12C renal 94% | UO-31 renal 81.1% | TK-10 renal 109% | ACHN renal 98.3% | CAKI-1 renal 86.2% | A498 renal 99.7% | CCRF-CEM leukemia 87.7% | MOLT-4 leukemia 95.6%

CCOc1ccc(NC(=O)c2ccccc2-c2ccccc2C(=O)O)cc1
inactive: HCT-15 colon 106% | HT29 colon 107% | SNB-75 CNS 91.3% | SNB-19 CNS 98.8% | U251 CNS 112% | PC-3 prostate 101% | SK-MEL-5 melanoma 106% | UACC-62 melanoma 99.2% | SK-MEL-28 melanoma 109% | SK-MEL-2 melanoma 101% | EKVX NSCLC 101% | SN12C renal 100% | UO-31 renal 88.7% | TK-10 renal 110% | ACHN renal 107% | CAKI-1 renal 98.9% | A498 renal 93.3% | CCRF-CEM leukemia 99.5% | MOLT-4 leukemia 83.6%

O=C1OC(c2ccc(Cl)c(Cl)c2)=C/C1=C/c1cccc([N+](=O)[O-])c1
inactive: HCT-15 colon 99.1% | HT29 colon 93.7% | SNB-75 CNS 92.9% | SNB-19 CNS 94.9% | U251 CNS 99.2% | PC-3 prostate 97.9% | SK-MEL-5 melanoma 102% | UACC-62 melanoma 88.7% | SK-MEL-28 melanoma 105% | SK-MEL-2 melanoma 102% | EKVX NSCLC 91.8% | SN12C renal 93% | UO-31 renal 68% | ACHN renal 100% | CAKI-1 renal 91.3% | A498 renal 101% | CCRF-CEM leukemia 103% | MOLT-4 leukemia 103%

O=C(N/N=C\c1c(O)ccc2ccccc12)C1CC1
active: UO-31 renal 8.64% | CAKI-1 renal 2.09% | MOLT-4 leukemia 9.27%
inactive: HCT-15 colon 28.4% | HT29 colon 69.6% | SNB-75 CNS 53.8% | SNB-19 CNS 54.9% | U251 CNS 35.6% | PC-3 prostate 45.8% | SK-MEL-5 melanoma 53.1% | UACC-62 melanoma 25.2% | SK-MEL-28 melanoma 69.7% | SK-MEL-2 melanoma 35.1% | EKVX NSCLC 32.1% | SN12C renal 66.5% | TK-10 renal 78.1% | A498 renal 102% | CCRF-CEM leukemia 11.9%

O=[N+]([O-])c1cccc(/C=N\Nc2ccccc2)c1
inactive: HCT-15 colon 58% | HT29 colon 80% | SNB-75 CNS 78.5% | SNB-19 CNS 95.5% | U251 CNS 83.4% | PC-3 prostate 67% | SK-MEL-5 melanoma 92.5% | SK-MEL-28 melanoma 103% | SK-MEL-2 melanoma 42.1% | EKVX NSCLC 59.8% | SN12C renal 74.7% | UO-31 renal 47.4% | TK-10 renal 98.7% | ACHN renal 41.9% | CAKI-1 renal 59.9% | CCRF-CEM leukemia 59.5% | MOLT-4 leukemia 71.5%
active: UACC-62 melanoma 4.87%

CC1(C)CC[C@]2(C(=O)Nc3ccccn3)CC[C@]3(C)C(=CC[C@@H]4[C@@]5(C)C/C(=C/c6ccncc6)C(=O)C(C)(C)[C@@H]5CC[C@]43C)[C@@H]2C1
active: HT29 colon 9.45% | SK-MEL-5 melanoma -49.8% | A498 renal -17.2%
inactive: HCT-15 colon 15.3% | SNB-75 CNS 91.6% | SNB-19 CNS 58.4% | U251 CNS 10.3% | PC-3 prostate 28% | UACC-62 melanoma 23.9% | SK-MEL-28 melanoma 37.5% | SK-MEL-2 melanoma 63.3% | EKVX NSCLC 39.3% | SN12C renal 34.4% | UO-31 renal 36.9% | TK-10 renal 77.4% | CAKI-1 renal 40.4% | CCRF-CEM leukemia 25.4% | MOLT-4 leukemia 11.6%

CN(C)c1ccc(N)c2ccccc12
active: HCT-15 colon -82.9% | SK-MEL-5 melanoma -99.4% | UACC-62 melanoma -6.64% | SN12C renal -62.2%
inactive: HT29 colon 70.5% | SNB-75 CNS 101% | SNB-19 CNS 66.7% | U251 CNS 64.3% | PC-3 prostate 32.1% | SK-MEL-28 melanoma 56.6% | SK-MEL-2 melanoma 89.6% | EKVX NSCLC 49.2% | UO-31 renal 52.7% | TK-10 renal 128% | CAKI-1 renal 69.4% | A498 renal 183% | CCRF-CEM leukemia 41.8% | MOLT-4 leukemia 40.7%

O=[N+]([O-])c1ccc(/C=N\Nc2ccccc2)cc1
inactive: HCT-15 colon 65.5% | HT29 colon 96.8% | SNB-75 CNS 81.8% | SNB-19 CNS 104% | U251 CNS 72% | PC-3 prostate 69% | SK-MEL-5 melanoma 98.1% | SK-MEL-28 melanoma 97.5% | SK-MEL-2 melanoma 49.5% | EKVX NSCLC 76.6% | SN12C renal 87.3% | UO-31 renal 65.5% | TK-10 renal 111% | ACHN renal 72.6% | CAKI-1 renal 72.8% | A498 renal 75.3% | MOLT-4 leukemia 89.7%
active: UACC-62 melanoma 3.85%

Cc1ccc2c(c1)c(-c1nc(-c3c[nH]c4ncccc34)cs1)cn2C
inactive: HCT-15 colon 86.5% | HT29 colon 69% | SNB-75 CNS 91.2% | SNB-19 CNS 107% | U251 CNS 98.6% | PC-3 prostate 85.7% | SK-MEL-5 melanoma 98.8% | UACC-62 melanoma 94.5% | SK-MEL-28 melanoma 109% | SK-MEL-2 melanoma 99.3% | EKVX NSCLC 35.1% | SN12C renal 90.9% | UO-31 renal 86.2% | TK-10 renal 81.5% | CAKI-1 renal 107% | A498 renal 112% | CCRF-CEM leukemia 77.7% | MOLT-4 leukemia 75.2%

Fc1cccc(-c2[nH]nc3nc(Nc4cccnc4)sc23)c1
inactive: HCT-15 colon 37.1% | HT29 colon 14.5% | SNB-75 CNS 47.5% | SNB-19 CNS 40.2% | U251 CNS 38.6% | PC-3 prostate 33.1% | SK-MEL-5 melanoma 33% | UACC-62 melanoma 57.2% | SK-MEL-28 melanoma 68.6% | SK-MEL-2 melanoma 46.6% | EKVX NSCLC 57% | SN12C renal 58.5% | UO-31 renal 46.2% | TK-10 renal 77.3% | CAKI-1 renal 21.4% | A498 renal 84.2% | CCRF-CEM leukemia 28.8% | MOLT-4 leukemia 48.5%

N#CC1=C(N)Oc2ccc3ccccc3c2C1c1ccccc1Cl (configuration not stated)
inactive: HCT-15 colon 24% | HT29 colon 22.2% | SNB-19 CNS 33.9% | U251 CNS 37.2% | PC-3 prostate 46.1% | SK-MEL-5 melanoma 42.7% | UACC-62 melanoma 24.2% | SK-MEL-28 melanoma 61.1% | SK-MEL-2 melanoma 45.9% | EKVX NSCLC 42.5% | SN12C renal 50% | UO-31 renal 48.9% | ACHN renal 49.9% | CAKI-1 renal 34.5% | A498 renal 40.1% | CCRF-CEM leukemia 26.1% | MOLT-4 leukemia 26.7%
active: SNB-75 CNS -2.04%

Cc1ccc(Sc2sc(-c3ccccc3)nc2[P+](c2ccccc2)(c2ccccc2)c2ccccc2)cc1
active: HCT-15 colon 1.24% | HT29 colon 3.9% | SNB-75 CNS -3.74% | PC-3 prostate -30.6% | SK-MEL-5 melanoma -97.6% | UACC-62 melanoma -33.7% | SK-MEL-2 melanoma -37.8% | EKVX NSCLC 5.57% | SN12C renal 6% | UO-31 renal -39.1% | ACHN renal 6.46% | CAKI-1 renal -14.2% | A498 renal -43.5% | CCRF-CEM leukemia 7.63% | MOLT-4 leukemia -48.2%
inactive: SNB-19 CNS 10.4% | U251 CNS 13.8% | SK-MEL-28 melanoma 25.5%

Clc1ccccc1-c1nc(Nc2nc3ccccc3s2)nc(C(Cl)(Cl)Cl)n1
active: ACHN renal 6.55%
inactive: HCT-15 colon 19.2% | HT29 colon 13.1% | SNB-75 CNS 58.2% | SNB-19 CNS 43.5% | U251 CNS 20.5% | PC-3 prostate 40.8% | SK-MEL-5 melanoma 90.7% | UACC-62 melanoma 48.1% | SK-MEL-28 melanoma 51.3% | SK-MEL-2 melanoma 85.9% | EKVX NSCLC 54% | SN12C renal 82.6% | UO-31 renal 14.3% | TK-10 renal 84.1% | CAKI-1 renal 20.9% | CCRF-CEM leukemia 92.5% | MOLT-4 leukemia 86.3%

C=C(C)[C@@H]1CC[C@]2(C(=O)O)CC[C@]3(C)[C@H](CC[C@@H]4[C@@]5(C)C/C(=C/c6ccc(OC)cc6)C(=O)C(C)(C)[C@@H]5CC[C@]43C)[C@@H]12
inactive: HT29 colon 16% | SNB-75 CNS 27.2% | SNB-19 CNS 32.3% | U251 CNS 25.4% | PC-3 prostate 15.5% | UACC-62 melanoma 17.1% | SK-MEL-28 melanoma 41.3% | SK-MEL-2 melanoma 38.1% | SN12C renal 18% | UO-31 renal 12.6% | TK-10 renal 24.5% | CAKI-1 renal 23.8% | A498 renal 49.6% | MOLT-4 leukemia 15.3%
active: HCT-15 colon 5.16% | SK-MEL-5 melanoma 6.21% | EKVX NSCLC 9.53%

C/C(=N\NC(=O)C(C)SC(C)C(=O)N/N=C(\C)c1cccnc1)c1cccnc1 (configuration not stated)
inactive: HCT-15 colon 102% | HT29 colon 94.1% | SNB-75 CNS 89.7% | SNB-19 CNS 110% | U251 CNS 110% | PC-3 prostate 101% | SK-MEL-5 melanoma 98.4% | UACC-62 melanoma 101% | SK-MEL-28 melanoma 113% | SK-MEL-2 melanoma 93.8% | EKVX NSCLC 100% | SN12C renal 106% | UO-31 renal 81% | ACHN renal 106% | CAKI-1 renal 97.7% | A498 renal 88.2% | CCRF-CEM leukemia 99.4% | MOLT-4 leukemia 86.7%

COc1ccc2c(c1)C(Br)=C(CCO)C2c1ccccc1 (configuration not stated)
inactive: HCT-15 colon 87.6% | HT29 colon 41.8% | SNB-75 CNS 57% | SNB-19 CNS 57.7% | U251 CNS 55.8% | PC-3 prostate 54.5% | SK-MEL-5 melanoma 96.5% | UACC-62 melanoma 60% | SK-MEL-28 melanoma 69.5% | SK-MEL-2 melanoma 85% | EKVX NSCLC 75.8% | SN12C renal 99.2% | UO-31 renal 62.4% | TK-10 renal 67% | CAKI-1 renal 37% | CCRF-CEM leukemia 95.2% | MOLT-4 leukemia 114%
